Assay results reported in PubChem BioAssay (NCATS).
Records with an inconclusive call do not appear. Active and inactive are the calls of the source. Unless noted, the call rests on the fitted dose curve; in most records, active means well fitted curve in either direction with a large enough effect (not every such curve was filed as active); inconclusive means small, poorly fitted or top-dose-only effect, or another doubt; inactive means flat fitted curve, though single readings scatter.

What was measured:
[1] = target: Lysosomal acid glucosylceramidase (Homo sapiens) (UniProt P04062); experiment: Glucocerebrosidase-p2 (AID 348; in the data active means potency below about 10 µM; further: potency means the concentration at half of the fitted maximal effect); settings: purified GBA, blue fluorogenic substrate, 40 min
Lysosomal acid glucosylceramidase (Homo sapiens), sequence (P04062 whole entry, looked up): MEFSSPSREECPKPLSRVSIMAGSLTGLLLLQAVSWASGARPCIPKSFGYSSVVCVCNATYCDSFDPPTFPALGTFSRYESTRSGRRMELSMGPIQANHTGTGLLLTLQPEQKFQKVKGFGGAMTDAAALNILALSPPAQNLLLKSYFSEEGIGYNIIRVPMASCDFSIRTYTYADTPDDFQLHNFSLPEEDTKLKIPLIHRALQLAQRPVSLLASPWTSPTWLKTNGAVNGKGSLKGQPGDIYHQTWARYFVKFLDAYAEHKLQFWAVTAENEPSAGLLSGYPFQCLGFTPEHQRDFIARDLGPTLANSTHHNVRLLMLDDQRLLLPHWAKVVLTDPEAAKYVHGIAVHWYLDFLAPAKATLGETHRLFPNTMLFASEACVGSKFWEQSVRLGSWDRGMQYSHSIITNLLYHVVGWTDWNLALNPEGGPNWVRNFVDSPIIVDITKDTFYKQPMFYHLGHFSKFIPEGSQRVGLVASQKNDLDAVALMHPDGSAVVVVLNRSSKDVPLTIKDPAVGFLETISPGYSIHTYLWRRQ
Method in brief: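 Normal human glucocerebrosidase (0.2 nM) with blue fluorogenic substrate (80 uM final) in citrate/phosphate pH 5.9 with 10mM sodium taurocholate, 0.01% tween-20; 40 min RT, NaOH/glycine stop; fluorescence Ex 365/Em 440; AC50 from a titration from 0.6 nM upwards.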

[2] = AP1 Signaling Pathway (AID 357); settings: ME-180 AP-1-bla reporter, EGF-induced, beta-lactamase ratio, 5 h; at 7.69 µM (top of the series) unless noted; further: on the % scale 0 is the no-effect control and ±100 the full control effect
Method in brief: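 AP-1-bla ME-180 cells with beta-lactamase reporter under AP-1 response element, stimulated with EC50 EGF; compounds titrated, 5 hours at 37 degrees Celsius. CCF4 read at 460/530 nm ratio; positive and negative modulators judged by AC50.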

[3] = target: Cytochrome P450 1A2 (Homo sapiens) (UniProt P05177); experiment: p450-cyp1a2 (AID 410; calls by dose curve; further: potency means the concentration at half of the fitted maximal effect;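 on activity change, negative = inhibition: -100% = full effect of reference inhibitor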); settings: recombinant CYP1A2, luciferin-ME demethylation, luminescence; series mostly up to 57 µM
Cytochrome P450 1A2 (Homo sapiens), sequence (P05177 whole entry, looked up): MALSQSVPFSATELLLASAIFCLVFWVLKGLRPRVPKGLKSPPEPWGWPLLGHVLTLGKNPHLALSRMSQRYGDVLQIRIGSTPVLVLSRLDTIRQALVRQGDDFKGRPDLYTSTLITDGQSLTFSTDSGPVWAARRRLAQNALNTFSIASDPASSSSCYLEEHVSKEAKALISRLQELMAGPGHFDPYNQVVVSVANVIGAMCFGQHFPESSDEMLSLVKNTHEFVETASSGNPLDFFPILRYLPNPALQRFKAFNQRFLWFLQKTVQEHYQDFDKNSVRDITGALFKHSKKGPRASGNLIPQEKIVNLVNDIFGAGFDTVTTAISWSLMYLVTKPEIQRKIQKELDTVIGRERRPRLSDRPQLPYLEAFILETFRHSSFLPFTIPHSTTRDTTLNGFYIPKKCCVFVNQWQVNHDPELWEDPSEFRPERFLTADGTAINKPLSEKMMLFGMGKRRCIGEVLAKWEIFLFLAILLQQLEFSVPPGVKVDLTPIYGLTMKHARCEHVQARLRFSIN
Method in brief: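 O-Demethylation of luciferin 6' methyl ether by human CYP1A2 is monitored as luciferase luminescence. Substrate sits at Km (100uM); enzyme is 20nM. Values are scaled to 57 uM furafylline as maximal inhibition.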

[4] = Stat Signaling Pathway (AID 446); settings: ME-180 (cervical carcinoma) SIE beta-lactamase reporter, IL-6 stimulated, 5 h; at 7.69 µM (top of the series) unless noted;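 further: ME-180 cervical cancer cells given 40 pM IL-6 alongside compound; SIE-controlled beta-lactamase reporter measured as 460/530 nm FRET emission ratio; on the % scale 0 is the no-effect control and ±100 the full control effect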
Method in brief: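 Overnight-plated ME-180 cells bearing a STAT Inducible Element beta-lactamase reporter; 5 h co-exposure to compound and 40 pM IL-6; values normalized to 300 pM IL-6 and 125 nM JAK inhibitor controls.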

[5] = target: Mitogen-activated protein kinase 10 (Mus musculus) (UniProt Q61831); experiment: JNK3 AlphaScreen Assay (AID 530); settings: JNK3 lysate, c-Jun phosphorylation; series mostly up to 57.1 µM;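 further: kinase came from lysate of stimulated human HepG2 cells; signal reports phosphorylation of biotinylated GST-cJun 1-79 at Ser73 with 10 µM ATP; on the % scale 0 is the no-effect control and ±100 the full control effect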
Method in brief: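 qHTS titrations with 15 min compound pre-incubation before adding ATP (10 uM final). Read-out: AlphaScreen of Ser73-phosphorylated biotin-GST-cJun using HepG2 lysate JNK3 activated by IL-1β and TNFα.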

[6] = target: 3',5'-cyclic-AMP phosphodiesterase 4B (Homo sapiens) (UniProt Q07343); experiment: qHTS Assay for Inhibitors of PDE-IV (AID 607; active means well fitted activation curve with a large enough effect in the main read-out, with a control signal flat, not every such curve was filed as active; further: % of control where 0% means no effect); settings: HEK293 ACTOne CNG channel cells, membrane potential fluorescence; series mostly up to 22.9 µM
3',5'-cyclic-AMP phosphodiesterase 4B (Homo sapiens), sequence (Q07343 whole entry, looked up): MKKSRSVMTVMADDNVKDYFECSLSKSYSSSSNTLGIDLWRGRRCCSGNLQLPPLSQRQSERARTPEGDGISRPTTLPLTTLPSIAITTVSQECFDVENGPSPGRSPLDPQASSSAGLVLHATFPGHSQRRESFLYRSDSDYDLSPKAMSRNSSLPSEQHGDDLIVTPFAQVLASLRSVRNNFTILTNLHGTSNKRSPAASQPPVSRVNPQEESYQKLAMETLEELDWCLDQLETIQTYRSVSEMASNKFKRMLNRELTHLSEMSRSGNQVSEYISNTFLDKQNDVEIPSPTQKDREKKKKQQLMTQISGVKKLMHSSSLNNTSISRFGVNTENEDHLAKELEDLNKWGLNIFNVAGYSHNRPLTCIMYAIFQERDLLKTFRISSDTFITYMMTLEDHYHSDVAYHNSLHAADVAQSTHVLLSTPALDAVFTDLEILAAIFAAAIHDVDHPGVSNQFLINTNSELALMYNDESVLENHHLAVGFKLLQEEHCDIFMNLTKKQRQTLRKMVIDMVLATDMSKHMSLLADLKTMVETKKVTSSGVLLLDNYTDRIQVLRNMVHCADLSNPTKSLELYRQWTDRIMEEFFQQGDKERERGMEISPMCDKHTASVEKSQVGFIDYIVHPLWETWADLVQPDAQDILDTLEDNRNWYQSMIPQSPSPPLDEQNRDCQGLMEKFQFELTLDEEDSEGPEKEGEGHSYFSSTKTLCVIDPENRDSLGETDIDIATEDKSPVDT
Method in brief: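 Live HEK293 cells with a modified cyclic nucleotide-gated (CNG) channel report intracellular cAMP via membrane-potential dye fluorescence (ex 535/em 590 nm). Endogenous PDE-IV was targeted. Compounds were tested at up to 22.9 uM final; RO 20-1724 100 uM served as control.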

[7] = target: Cytochrome P450 3A4 (Homo sapiens) (UniProt P08684); experiment: qHTS Assay for Activators of Cytochrome P450 3A4 (AID 885; active means well fitted curve in the direction sought with a large enough effect; an effect the other way counts as inactive or inconclusive; further: nearly all actives have a fitted effect of over 65% in size); settings: recombinant CYP3A4, Luciferin-PPXE luminescence, 60 min; series mostly up to 57.1 µM
Cytochrome P450 3A4 (Homo sapiens), sequence (P08684 whole entry, looked up): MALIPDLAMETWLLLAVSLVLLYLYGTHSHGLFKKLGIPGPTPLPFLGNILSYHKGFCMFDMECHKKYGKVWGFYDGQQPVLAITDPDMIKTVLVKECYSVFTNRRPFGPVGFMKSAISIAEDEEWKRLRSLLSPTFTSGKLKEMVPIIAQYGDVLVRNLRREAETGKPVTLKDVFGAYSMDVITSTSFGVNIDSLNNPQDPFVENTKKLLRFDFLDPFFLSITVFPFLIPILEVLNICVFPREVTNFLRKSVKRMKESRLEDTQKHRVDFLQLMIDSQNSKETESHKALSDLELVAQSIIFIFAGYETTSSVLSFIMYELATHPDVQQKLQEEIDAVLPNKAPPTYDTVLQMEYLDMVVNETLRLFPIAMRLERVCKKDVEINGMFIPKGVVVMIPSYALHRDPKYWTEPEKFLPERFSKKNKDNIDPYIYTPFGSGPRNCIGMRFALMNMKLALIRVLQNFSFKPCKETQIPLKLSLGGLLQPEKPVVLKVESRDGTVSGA
Method in brief: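 Using 20nM recombinant human CYP3A4 in potassium phosphate (200mM), substrate Luciferin-PPXE at 25uM, luminescent luciferin detection followed a 60-min RT NADPH reaction; data scaled to 57 uM ketoconazole.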

[8] = qHTS Assay for Lipid Storage Modulators (AID 1519; calls by dose curve); settings: Drosophila S3 cells, BODIPY lipid droplet/cell ratio, laser cytometry, cells loaded with oleic acid; for activity change, negative = inhibition: at 57.5 µM (top of the series)
Method in brief: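 Cells seeded at 5,000 per well were treated with compounds over a concentration series and loaded with oleic acid (400 uM, as added). Lipid droplet fluorescence (488 nm excitation, 500-530 nm channel) was read by laser-scanning cytometry and normalized to 20 uM Triacsin C.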

[9] = Primary qHTS for small molecule stabilizers of the endoplasmic reticulum resident proteome: Secreted ER Calcium Modulated Protein (SERCaMP) assay (AID 1508630; active means well fitted curve in the direction sought with a large enough effect; an effect the other way counts as inactive or inconclusive; further: on the % scale 0 is the no-effect control and ±100 the full control effect); settings: SH-SY5Y GLuc-SERCaMP (Gaussia luciferase released on ER calcium loss) secretion, thapsigargin, luminescence; series mostly up to 38.4 µM
Method in brief: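 The SH-SY5Y reporter protocol was run at 3 concentrations up to 38.3 uM (primary) or 11 concentrations (follow-up): 16 h compound, 100 nM thapsigargin for 4 h, then extracellular luciferase luminescence.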

[10] = target: Glucocorticoid receptor (Homo sapiens) (UniProt P04150); experiment: GR-EFC Redistribution (AID 451; calls by dose curve; further: potency means the concentration at half of the fitted maximal effect); settings: CHO-K1 GR-EFC translocation, beta-gal luminescence, 2 h
Glucocorticoid receptor (Homo sapiens), sequence (P04150 whole entry, looked up, the tested form may be a part): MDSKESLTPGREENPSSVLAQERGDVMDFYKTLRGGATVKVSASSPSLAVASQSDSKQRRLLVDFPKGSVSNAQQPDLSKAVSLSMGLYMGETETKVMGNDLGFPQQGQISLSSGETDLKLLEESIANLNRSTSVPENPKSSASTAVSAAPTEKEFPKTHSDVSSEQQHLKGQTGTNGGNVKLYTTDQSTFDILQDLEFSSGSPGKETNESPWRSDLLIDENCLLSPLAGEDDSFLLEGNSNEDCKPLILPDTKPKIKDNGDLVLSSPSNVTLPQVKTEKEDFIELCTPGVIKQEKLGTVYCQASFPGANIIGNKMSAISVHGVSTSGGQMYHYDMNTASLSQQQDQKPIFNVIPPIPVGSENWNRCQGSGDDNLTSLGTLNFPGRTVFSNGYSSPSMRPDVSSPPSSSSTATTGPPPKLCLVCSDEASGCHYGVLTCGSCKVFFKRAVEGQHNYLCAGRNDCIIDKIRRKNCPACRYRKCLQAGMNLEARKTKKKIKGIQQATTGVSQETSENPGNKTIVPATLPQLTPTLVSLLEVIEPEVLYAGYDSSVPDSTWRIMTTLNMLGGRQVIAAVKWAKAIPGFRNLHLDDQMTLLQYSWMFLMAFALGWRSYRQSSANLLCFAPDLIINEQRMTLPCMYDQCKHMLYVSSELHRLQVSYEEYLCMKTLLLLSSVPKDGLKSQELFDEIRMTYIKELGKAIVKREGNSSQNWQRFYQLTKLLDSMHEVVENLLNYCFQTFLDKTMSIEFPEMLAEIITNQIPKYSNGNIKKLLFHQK
Method in brief: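 Translocation of GR-ED fusion to nuclear EA restores b-gal, read by luminescence after 1 h room-temperature detection. Engineered CHO-K1 biosensor cells, 1,000/well, exposed 2 h at 37 C to titrations up to 46 uM final.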

[11] = target: Cytochrome P450 2D6 (Homo sapiens) (UniProt P10635); experiment: qHTS Assay for Inhibitors and Substrates of Cytochrome P450 2D6 (AID 891; active means well fitted curve in the direction sought with a large enough effect; an effect the other way counts as inactive or inconclusive; further: potency means the concentration at half of the fitted maximal effect; nearly all actives have a fitted effect of over 60% in size); settings: recombinant CYP2D6, luciferin-ME EGE luminescence; series mostly up to 57.1 µM
Cytochrome P450 2D6 (Homo sapiens), sequence (P10635 whole entry, looked up): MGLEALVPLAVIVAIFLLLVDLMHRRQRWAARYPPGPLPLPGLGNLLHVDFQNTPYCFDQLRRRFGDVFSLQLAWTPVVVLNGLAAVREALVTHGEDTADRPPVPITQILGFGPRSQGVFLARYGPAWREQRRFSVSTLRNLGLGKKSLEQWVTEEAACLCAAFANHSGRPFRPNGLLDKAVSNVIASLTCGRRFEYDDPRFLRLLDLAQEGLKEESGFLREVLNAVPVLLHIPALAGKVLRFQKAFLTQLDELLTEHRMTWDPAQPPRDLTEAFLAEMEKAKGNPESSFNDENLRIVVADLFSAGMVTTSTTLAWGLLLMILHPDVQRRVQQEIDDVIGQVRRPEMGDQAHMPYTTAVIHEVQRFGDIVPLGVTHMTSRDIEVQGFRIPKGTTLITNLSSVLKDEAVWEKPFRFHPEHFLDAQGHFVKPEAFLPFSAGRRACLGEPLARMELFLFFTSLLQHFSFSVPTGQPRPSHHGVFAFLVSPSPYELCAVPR
Method in brief: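 Luminescent read-out of luciferin formed by 5 nM human CYP2D6 demethylating 30 uM Luciferin-ME EGE (Km level) over 60 min at room temperature after NADPH regeneration addition. Data normalized to full inhibition by 1.43 uM quinidine.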

[12] = target: Cytochrome P450 2C19 (Homo sapiens) (UniProt P33261); experiment: qHTS Assay for Inhibitors and Substrates of Cytochrome P450 2C19 (AID 899; active means well fitted curve in the direction sought with a large enough effect; an effect the other way counts as inactive or inconclusive; further: on the % scale 0 is the no-effect control and ±100 the full control effect; nearly all actives have a fitted effect of over 60% in size); settings: recombinant CYP2C19, luciferin-H EGE luminescence; series mostly up to 57.1 µM
Cytochrome P450 2C19 (Homo sapiens), sequence (P33261 whole entry, looked up): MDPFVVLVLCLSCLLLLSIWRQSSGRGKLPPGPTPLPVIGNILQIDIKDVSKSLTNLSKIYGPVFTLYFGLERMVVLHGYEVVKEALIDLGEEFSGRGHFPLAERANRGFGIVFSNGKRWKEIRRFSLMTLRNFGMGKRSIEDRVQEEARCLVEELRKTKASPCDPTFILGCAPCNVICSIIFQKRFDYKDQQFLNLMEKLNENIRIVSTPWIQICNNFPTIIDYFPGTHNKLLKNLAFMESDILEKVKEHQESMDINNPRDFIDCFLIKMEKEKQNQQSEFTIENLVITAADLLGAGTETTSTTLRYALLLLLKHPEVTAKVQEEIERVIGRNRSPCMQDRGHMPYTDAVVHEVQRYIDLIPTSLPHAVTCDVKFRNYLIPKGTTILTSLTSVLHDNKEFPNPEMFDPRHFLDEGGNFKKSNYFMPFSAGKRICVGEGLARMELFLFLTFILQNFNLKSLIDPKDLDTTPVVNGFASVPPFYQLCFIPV
Method in brief: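 Luminescence readout of luciferin formed from 10uM Luciferin-H EGE (KM level) by 5 nM CYP2C19 in 50mM KPO4. 60 min NADPH-driven reaction at 37C after 10 min compound preincubation; data scaled to 57uM ketoconazole inhibition.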

[13] = measured here: cell count channel max response
[14] = measured here: lipid channel max response

| Compound | Potency [1] | activity change, negative = inhibition [2] | Potency [3] | activity, negative = inhibition [4] | Potency [5] | Potency [6] | Potency [7] | activity change, negative = inhibition [8] | max response [8, 13] | max response [8, 14] | outcome [9] | Potency [10] | Potency [11] | Potency [12] |
| --- | --- | --- | --- | --- | --- | --- | --- | --- | --- | --- | --- | --- | --- | --- |
| Cn1cccc1C(=O)N1CCC2(CCN(Cc3ccncc3)CC2)CC1 | > 11.4 µM (inactive) | -3.94% (inactive) | 15.8 µM (active) | -9.94% (inactive) | inactive | inactive | inactive | 4.51% (inactive) | -5.01% | 3.28% | inactive | – | – | – |
| O=C(c1ccncc1)N1CCC2(CCN(Cc3ccncc3)CC2)CC1 | > 11.4 µM (inactive) | 7.83% (inactive) | inactive | -5.41% (inactive) | inactive | inactive | inactive | 4.23% (inactive) | 14.3% | 23.1% | inactive | > 46 µM (inactive) | – | – |
| COC(=O)N1CCC2(CCCN(Cc3ccc(C#N)cc3)C2)CC1 | > 11.4 µM (inactive) | -3.68% (inactive) | inactive | -2.36% (inactive) | inactive | inactive | inactive | -1.17% (inactive) | 13.4% | 12.9% | inactive | > 46 µM (inactive) | 0.316 µM (active) | – |
| c1ccc(-c2cccc(N3CCC4(CCNCC4)CC3)c2)cc1 | > 11.4 µM (inactive) | -2.96% (inactive) | 15.8 µM (active) | -2.71% (inactive) | inactive | inactive | inactive | 2.27% (inactive) | -17% | -12.4% | inactive | > 46 µM (inactive) | – | – |
| O=C(c1csnn1)N1CCC2(CCCN(Cc3ccccc3)C2)CC1 | > 11.4 µM (inactive) | 9.34% (inactive) | inactive | -5.61% (inactive) | inactive | inactive | – | 3.37% (inactive) | 10.8% | 18% | inactive | > 46 µM (inactive) | 1.26 µM (active) | – |
| O=C(Nc1ccccc1)N1CC[C@@]2(CCCN(C(=O)c3cc(C(F)(F)F)cc(C(F)(F)F)c3)C2)C1 | > 11.4 µM (inactive) | -5.62% (inactive) | 25.1 µM (active) | -6.2% (inactive) | inactive | inactive | inactive | 4.15% (inactive) | -0.407% | 6.94% | inactive | > 46 µM (inactive) | – | inactive |
| COCC(=O)N1CCC[C@@]2(CCN(C(c3ccccc3)c3ccccc3)C2)C1 | > 11.4 µM (inactive) | 0.34% (inactive) | 12.6 µM (active) | -0.903% (inactive) | inactive | inactive | inactive | -13.8% (inactive) | -8.5% | -21.2% | inactive | > 46 µM (inactive) | 6.31 µM (active) | – |
